Measurements as given in PubChem BioAssay AID743395 (Broad Institute, 2014).
Out of some 1,200 compounds screened, about 480 (40%) were called active. So high a share suggests a set chosen from earlier hits. A selection follows. Results with a measured potency or affinity are listed apart. Unmarked numbers belong to inactive results. The rule behind the calls is not given here.

Assay: viability loss in human hepatoma cells – cell-based, CellTiter-Glo luminescence, cherry-pick, set 2, cytotoxicity control, dose response (AID 743395);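 note: 0% = neutral control wells and -100% = positive control wells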
Conditions: HepG2 viability, CellTiter-Glo ATP luminescence, 72 h; series mostly up to 26 µM; activity change, negative = cytotoxicity: at the top concentration

| Compound | activity change, negative = cytotoxicity [%] |
| --- | --- |
| CCCC(=O)Nc1ccc2c(c1)C(=O)N(C)C[C@@H](OC)[C@H](C)CN(C(=O)CN1CCOCC1)[C@H](C)CO2 | -4.55 |
| Cc1ccc(/C=N/NC(=O)C2COc3ccccc3O2)s1 (stereo not drawn) | -13.9 |
| NS(=O)(=O)c1ccc(Cl)c(S(N)(=O)=O)c1 | -3.33 |
| CCN(CC)c1ccc(/C=C(/C#N)c2nc3ccc(C)cc3[nH]2)c(OC(C)C)c1 | -32.9 |
| Cc1cc(C)c(C(=O)NC2CCCc3c2cnn3-c2cccc(C)c2C)o1 (stereo not drawn) | -9.1 |
| CCNC(=S)NNC(=O)CC(C)C | -4.94 |
| CC(=O)NC(=S)Nc1ccc(NC(=S)NC(=O)/C=C/c2ccco2)cc1 | -3.21 |
| O=C(/C=C/c1ccco1)NC(=S)Nc1nc(-c2ccc3ccccc3c2)cs1 | -2.42 |
| CN(C(=O)c1ccccc1C(=O)OCC(=O)Nc1ccc(S(N)(=O)=O)cc1)c1ccccc1 | -17.8 |
| CCCCc1nc(Cl)c(CO)n1Cc1ccc(-c2ccccc2-c2nn[nH]n2)cc1 | 6.61 |
| COCCSc1ccccc1C(=O)Nc1cc([N+](=O)[O-])ccc1OC | -19.6 |
| COc1cc(NC(=O)COC(=O)c2n[nH]c3ccccc23)c(C)cc1[N+](=O)[O-] | -11.9 |
| C=CCn1c(SCC(=O)N(C)C2CCS(=O)(=O)C2)nc2ccccc2c1=O (stereo not drawn) | -11.1 |
| COC(=O)c1cc2c(=O)c3ccccc3oc2nc1/C=C/N(C)C | 6.84 |
| O=C(Cc1ccccn1)NCC[C@@H]1CC[C@H](NC(=O)Nc2ccc(C(F)(F)F)cc2)[C@H](CO)O1 | 2.91 |
| CCOC(=O)C1=CN(Cc2ccco2)S(=O)(=O)NC1c1ccc(C(F)(F)F)cc1 (stereo not drawn) | -15 |
| Cc1cc(C(=O)CN2C(=O)C(=O)N(Cc3ccccc3)C2=O)c(C)n1Cc1ccccc1 | -8.93 |
| CC(C)[N+]1(C)[C@@H]2CC[C@@H]1CC(OC(=O)C(CO)c1ccccc1)C2 (stereo partly drawn) | -13.9 |
| Cc1noc(C)c1NC(=O)N(C)C[C@H]1Oc2cc(C#CCC3CCCC3)ccc2S(=O)(=O)N([C@@H](C)CO)C[C@@H]1C | -21.9 |
| CCC1(C)Cc2ccccc2-c2nc[nH]c(=O)c21 (stereo not drawn) | -19.7 |
| O=S(=O)(c1ccc(OCc2ccc(Br)cc2)cc1)N1CCOCC1 | 2.21 |
| COc1cc(C(c2sc3nc(C)nn3c2O)N2CCN(c3ccccc3)CC2)cc(OC)c1OC (stereo not drawn) | 20.9 |
| Cn1nnnc1N=N/C(=N/Nc1ccccc1)c1ccccc1 | -12.8 |
| Cc1cccc(C(=O)NCC(=O)OCC(=O)N(C)CC(=O)Nc2ccccc2Cl)c1 | -8.28 |

| Compound | activity change, negative = cytotoxicity [%] |
| --- | --- |
| C[C@@H]1CN([C@H](C)CO)S(=O)(=O)c2ccc(C#Cc3ccccc3F)cc2O[C@H]1CN(C)C(=O)Cc1cccnc1 | 21.9 |
| COc1ccccc1C#Cc1ccc2c(c1)O[C@H](CN(C)Cc1cccnc1)[C@H](C)CN([C@@H](C)CO)S2(=O)=O | -5.36 |
| COc1ccccc1C#Cc1ccc2c(c1)O[C@@H](CN(C)Cc1cccnc1)[C@H](C)CN([C@@H](C)CO)S2(=O)=O | 5.01 |
| C[C@H]1CN([C@@H](C)CO)S(=O)(=O)c2ccc(/C=C/c3ccccc3)cc2O[C@H]1CN(C)Cc1ccccc1 | -32.4 |
| O=C(NC1CCCCC1)c1cc(C2CC2)nn1-c1ccccc1 | 2.5 |
| O=C(CNC1CCCCC1)NN=C(c1ccccc1)c1ccccc1 | -17.1 |
| CC(=O)Nc1cccc(NC(=O)CN2c3cccc4cccc(c34)S2(=O)=O)c1 | -14 |
| Cc1cc(Nc2ccc(Br)cc2)nc2ccccc12 | -20.8 |
| CC(=O)Nc1ccc(S(=O)(=O)Nc2cccc(-c3nc4cc(C)ccc4o3)c2)cc1 | -22.7 |
| Clc1ccc(Nc2ccc3ccccc3n2)cc1 | -12.5 |
| CC(=O)Nc1ccc(S(=O)(=O)N2c3ccccc3C(C)=CC2(C)C)cc1 | -29.7 |
| CCC1(C2=CCCCC2)C(=O)NC(=S)N=C1N (stereo not drawn) | -1.67 |
| Cc1cccc(S(=O)(=O)N2C[C@H]3[C@@H](c4ccccc42)[C@H](CO)N3CC2CCCC2)c1 | -7.41 |
| CCCNC(=O)N1CC2(CN(S(=O)(=O)c3cccc(OC)c3)C2)c2c(n(C)c3cc(OC)ccc23)[C@H]1CO | -5.83 |
| COc1cccc(-c2ccc([C@H]3[C@@H](CO)N(C(=O)c4ccccn4)[C@H]3C#N)cc2)c1 | -1.97 |
| N#Cc1ccc(-c2ccc3c(c2)[C@H]2[C@H](CCN2S(=O)(=O)c2ccccc2F)[C@@H](CO)N3)cc1 | -15.8 |
| N#Cc1ccc(-c2ccc(C3[C@@H]4CN(C(=O)C5CCC5)C[C@H]3N4)cc2)cc1 (stereo partly drawn) | -25.8 |
| CCOC(=O)/C(=C/C=C1\Sc2cc(C)c(C)cc2N1CC)C(C)=O | -4.04 |
| COCC(C)n1c(SCC(=O)N2CC(=O)Nc3ccccc32)nc2ccccc2c1=O (stereo not drawn) | -14.5 |
| CCN(CC(=O)Nc1c(F)cccc1F)C(=O)C1CC1 | -0.756 |
| CN(c1ccc(OCCOc2ccccc2Cl)cc1)S(=O)(=O)c1ccccc1 | -26.7 |
| O=C1c2cccc3c(N4CCCCC4)ccc(c23)C(=O)N1c1cccc(O)c1 | -8.5 |
| Cn1c(=O)c(NC2CCCCC2)c2c3c(cccc31)C(=O)c1ccccc1-2 | 5.22 |
| O=C(COC(=O)/C=C/c1ccccc1Cl)NC(=O)NCc1ccccc1 | -17.1 |
